Source: PubChem (National Center for Advancing Translational Sciences (NCATS))
This is one part of a sample in which hits are shown more often than they occur.
GRP78 ERSR act = induces the endoplasmic reticulum stress response in human glioma cells | U87-MG GRP78 promoter luciferase reporter, 16 h | Potency, µM, for the others: top-dose activation, usual class: activators | hit rate 0.02% among 420,000 | AID 602332; note: series mostly up to about 76 µM; % of control where 0% means no effect; nearly all actives have a fitted effect of over 35% in size
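ERSR induction read as luciferase luminescence (Bright-Glo, 10 min at room temperature) in stably transfected human U87-MG glioma cells exposed to compounds for 16 h, using GRP78 as sensor.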
ALOX12 inh = inhibitors of human 12S-lipoxygenase ALOX12; Potency, µM (highest dose often 108 µM), for inactives: top-dose activity change, negative = inhibition, usual class: inhibitors; purified 12hLO, xylenol orange hydroperoxide absorbance; hit rate 1.1% among 580,000; note: % is set by controls: 0 for no effect and ±100 for the full control effect
Target sequence (P18054 whole entry, looked up): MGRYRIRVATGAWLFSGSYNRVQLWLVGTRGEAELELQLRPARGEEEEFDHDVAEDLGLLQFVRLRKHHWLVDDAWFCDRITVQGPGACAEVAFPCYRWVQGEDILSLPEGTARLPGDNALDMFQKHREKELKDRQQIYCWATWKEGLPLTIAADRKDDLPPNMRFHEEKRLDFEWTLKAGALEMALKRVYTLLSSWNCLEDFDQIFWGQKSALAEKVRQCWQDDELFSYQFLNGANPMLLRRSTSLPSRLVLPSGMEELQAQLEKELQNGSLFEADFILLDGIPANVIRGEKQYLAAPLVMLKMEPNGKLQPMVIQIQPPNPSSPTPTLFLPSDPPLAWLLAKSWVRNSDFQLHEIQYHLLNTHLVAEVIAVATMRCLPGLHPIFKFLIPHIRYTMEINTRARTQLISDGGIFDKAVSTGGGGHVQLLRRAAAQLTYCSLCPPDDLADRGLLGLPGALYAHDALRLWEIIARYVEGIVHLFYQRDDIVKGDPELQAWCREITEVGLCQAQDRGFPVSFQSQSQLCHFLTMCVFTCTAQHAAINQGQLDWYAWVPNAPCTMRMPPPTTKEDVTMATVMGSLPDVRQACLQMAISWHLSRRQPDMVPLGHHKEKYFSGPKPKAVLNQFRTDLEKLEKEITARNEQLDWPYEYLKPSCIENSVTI
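Purified human 12hLO at 150 nM in 25 mM Hepes, 0.01% Triton X-100, pH 7.0, preincubated 15 min at room temperature with compound. Reaction started with 40 uM arachidonic acid, 30 min at room temperature. Hydroperoxide measured by Fe-xylenol orange, 573/405 nm absorbance ratio.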
VDR inhibitor = blocks the human vitamin D receptor; hit rate 0.93% among 400,000; VDR-SRC2-3 peptide fluorescence polarization, 2 h; Potency, µM, for the others: max response, negative = inhibition, actives largely listed as inhibitors; P11473; note: % is set by controls: 0 for no effect and ±100 for the full control effect
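Inhibition of the VDR/SRC2-3 peptide interaction is quantified by fluorescence polarization. Compounds (23 nl, pintool) incubate with the reagents for 2 hours at ambient room temperature.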
Sfp PPTase inh = Sfp phosphopantetheinyl transferase inhibition; Biochemical Sfp PPTase activity, qHTS; Potency, µM, for the others: largest response in the series, negative = inhibition, hits mostly inhibitors; hit rate 3.5% among 310,000;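 note: the enzyme is Sfp with the accession as filed and its product quenches rhodamine fluorescence; 0% = enzyme reaction without inhibitor and -100% = no enzyme wells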
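Step 1, compound plus 15 nM Sfp-PPTase, 15 min, room temperature. Step 2, add rhodamine-CoA (5 uM) and BHQ-2-YbbR (12.5 uM). Step 3, read 525/598 nm fluorescence at 0 and 30 min.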
G9a inh = inhibitors of human histone lysine methyltransferase G9a | G9a H3K9 monomethylation, AlphaScreen, 2 h | AID 504332 | Potency, µM (titrated, usually from 102 µM), without a hit: at the highest dose activity, negative = inhibition, most hits filed as inhibitors | hit rate 8.8% among 350,000; note: % is set by controls: 0 for no effect and ±100 for the full control effect; nearly all actives have a fitted effect of over 75% in size
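Methyltransferase reactions run at room temperature for 2 h (20 nM enzyme, 500 nM biotin-H3K9 peptide, 20 uM SAM) after a 15 min compound preincubation; product detected by AlphaScreen beads and anti-H3K9me1 antibody.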
* = called active by the depositor; i = inactive; ? = inconclusive; · = no result shown; [ ] = remark or other dose. Calls come from the whole dose curve; as a rule, active = well fitted curve in the direction sought with a large enough effect; inconclusive = small, poorly fitted or top-dose-only effect, or another doubt; inactive = no such curve, though single readings can be large; an effect the other way counts as inactive or inconclusive. Potency is the fitted concentration of half-maximal effect.

SMILES | GRP78 ERSR act | ALOX12 inh | VDR inhibitor | Sfp PPTase inh | G9a inh
COc1cccc(Nc2ncc(-c3ccccc3)c3c2OCC3)c1 | · | 52%[176 µM] | · | · | ·
COc1cc(CNc2ccccc2SC)cc(OC)c1OC | -3% | 45µM* | 6% | ? | 11µM*
O=[S+]([O-])(NCC1CN(Cc2ccc3[nH]ccc3c2)CC12CN(c1ccccc1)C2)c1ccccc1 (configuration not stated) | · | 35µM* | · | · | ·
COC(=O)CCNC(=O)C(c1ccccc1)c1ccccc1 | · | -16% | · | · | ·
CCCn1nc(S(=O)(=O)N2CCCC2)c(C(=O)OCC)c1C | · | 11µM* | · | · | ·
COc1ccc(C2C(C(=O)/C=C/c3ccco3)=C(O)C(=O)N2CCN2CCOCC2)cc1 (configuration not stated) | -2% | -28% | -20% | -30% | ?
Cc1ccc(-n2nc(C)c([C@@H]3C=C[C@@H](NC(=O)NCc4ccccc4)C3)c2C)cc1Cl | · | -21%[176 µM] | · | · | ·
C[C@@]1(C(=O)O)NCCc2cc(O)c(O)cc21 | -3% | i | -12% | 56µM* | ·
CCc1c(C)nc(N2CCOCC2)[nH]c1=O | -1% | -7% | 9% | -5% | -2%[59 µM]
CC(=O)c1ccc(N=Nc2ccc(C)cc2)cc1 | -7% | 20% | -10% | 0% | 7.9µM*
CC(C)CCN1C(=O)CC[C@]2(C(=O)N3CCN(C(C)C)CC3)CCCC[C@@H]12 | · | 6% | · | · | ·
CCCn1nc([N+](=O)[O-])c(C(C#N)c2nc3ccccc3o2)c(Cl)c1=O (configuration not stated) | -6% | 40µM* | ? | -17% | 10µM*
CC(=O)Oc1ccc(N2C(=O)CCC2=O)cc1 | -4% | -3% | -23% | 8% | -38%[0.0925 µM]
Cc1ccc(-c2csc(Nc3ccccn3)n2)cc1 | -8% | -7% | 5% | -7% | ?
CN(C)CC[C@@H](c1ccccc1)c1ccccn1 | -4% | · | 1% | 34% | 11%[21.5 µM]
C/C(=N/Nc1ccc(S(=O)(=O)Nc2ccc(Cl)cc2)cc1[N+](=O)[O-])c1cccc([N+](=O)[O-])c1 | · | -8% | · | · | ·
O=C(O)c1ccc(S(=O)(=O)c2ccc3c(c2)C(=O)N(NC(=O)c2ccc(O)cc2)C3=O)cc1 | 4% | 7% | -2% | 17% | -47%
COCc1nnc(NC(=O)c2cc(OC)c(OC)cc2[N+](=O)[O-])s1 | -4% | 12% | -16% | 15% | 22%[59 µM]
C=CCNC(=S)NNC(=O)C(C)C | · | 42% | · | · | ·
O=C(c1ccccc1)[C@@H]1[C@@H](C(=O)c2ccco2)[C@@]2(C(=O)Nc3ccccc32)[C@H]2c3ccccc3C=CN12 | · | 14µM* | · | · | ·
CCS(=O)c1scc(-c2ccc(Cl)cc2)c1C#N (configuration not stated) | 6% | 163% | -11% | 11% | 50µM*
Cc1ccc(Cc2c(-c3ccc(Br)cc3)nc3ccc(Cl)cn23)cc1 | 1% | 35µM* | · | · | ·
CC/C(=N\NC(C)=O)c1ccc(OC(F)F)cc1 | · | · | · | 25% | 5%
CC(=C1C(=O)c2ccccc2C1=O)N1CCN(C/C=C/c2ccccc2)CC1 | -1% | -5% | ? | 56µM* | ?
CCN(CC)CCOC(=O)C(c1ccccc1)C1CCCCC1 (configuration not stated) | -1% | ? | 16% | 17% | -7%[2.33 µM]
SMILES | GRP78 ERSR act | ALOX12 inh | VDR inhibitor | Sfp PPTase inh | G9a inh
Cc1cc(C)cc(N=c2c([N+](=O)[O-])nn(-c3cccc(Cl)c3)n2O)c1 | -1% | -1% | -14% | -5% | 40µM*
CCCCSc1nc(O)c(C2OC(=O)c3c2ccc(OC)c3OC)c(=O)n1-c1ccccc1 (configuration not stated) | 7% | 483% | -1% | 79µM* | ?
CC(C)(C)OC(=O)N1CCN(C(C(=O)O)c2c[nH]c3ccc(Cl)cc23)CC1 (configuration not stated) | · | 29% | · | · | ·
CCOC(=O)c1ccc(-n2c(CC)nc3ccccc3c2=O)cc1 | · | · | · | 8% | 10%
COC(=O)c1ccc(C2/C(=C(/O)c3ccc4c(c3)CC(C)O4)C(=O)C(=O)N2Cc2cccnc2)cc1 (configuration not stated) | -1% | · | -4% | -13% | 71µM*
Cc1cc(C)c2c(N)c(C(=O)NNC(=O)c3ccccc3)sc2n1 | 1% | -3% | 19% | -7% | 45µM*
Nc1nc(-c2cccs2)cs1 | 1% | · | 4% | -12% | 79µM*
COC(=O)c1ccccc1NC(=O)Cn1c(CCC(=O)O)ccc1-c1ccc(C)cc1 | -1% | 9% | 3% | · | ?
CC(NC(=S)NNC(=O)c1ccco1)c1ccccc1 (configuration not stated) | · | 14% | · | · | ·
Cc1ccc(N2C(=O)CC(c3c[nH]c4ccccc34)C2=O)cc1 (configuration not stated) | 4% | -8% | 0% | 4% | -6%
CCC(CC)(CC(=O)Nc1ccc2oc(C)nc2c1)C(=O)O | · | 21% | · | · | ·
C/C(=C\C(=O)c1ccc(F)cc1)Nc1ccc(N2CCOCC2)cc1 | 0% | -9% | 9% | -19% | 40µM*
CCCC1(C(=O)OCC)NC(c2ccc(N(C)C)cc2)C2C(=O)N(c3ccc(F)cc3)C(=O)C21 (configuration not stated) | -2% | 0% | -21% | 16% | 2.5µM*
CCC(=O)Nc1ccc(NC(=S)NC(=O)/C=C/c2ccco2)cc1 | -3% | ? | 5% | -2% | -9%[0.501 µM]
CN(Cc1ccccc1)C(=O)CNC(=O)C1CCCN(S(=O)(=O)c2ccc(F)cc2)C1 (configuration not stated) | · | 16% | · | · | ·
Cc1cc(=O)oc(C)c1C(=O)Nc1ccc(OC(F)(F)F)cc1 | · | -29% | · | · | ·
Cc1c(Cl)cccc1NC(=O)NCc1ccc(F)cc1 | 2% | -2% | -3% | 3% | 50µM*
O=C(Cn1ncc2c1-c1ccccc1OC2)N1CCN(c2cccc(Cl)c2)CC1 | · | -7% | · | · | ·
COc1ccc(S(=O)(=O)N2CCN(CCNC(=O)COc3ccc(C(C)C)cc3)CC2)cc1 | · | 35µM* | · | · | ·
Nc1c(C(=O)NC2CCCC2)sc2nc(-c3cccs3)ccc12 | 2% | -29% | -19% | 45µM* | -48%[2.33 µM]
Cc1ccc(-c2nc3cc(NC(=O)c4cccs4)ccc3o2)cc1C | · | -11% | · | · | ·
S=c1nc(-c2sccc2OCc2ccc(Cl)cc2Cl)[nH][nH]1 | -1% | 28µM* | -2% | ? | 45µM*
CCOC(=O)N1CCN(S(=O)(=O)c2ccc(C(=O)Nc3sc4c(c3C(N)=O)CC(C)(C)NC4(C)C)cc2)CC1 | -3% | 12% | -5% | -6% | 50µM*
COc1nc(C(=O)NCC(=O)NC(C)(C)C)cc2ccccc12 | · | 41% | · | · | ·
